Bioassay records deposited in PubChem by Johns Hopkins Ion Channel Center.
ANO1 activ: activators or potentiators of mouse TMEM16A chloride channel; B-score at 10 µM; Q8BHY3; HEK293 TMEM16A/YFP-H148Q/I152L, iodide quench fluorescence; hits give low values; hit rate 0.3% among 340,000;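 active = fluorescence-ratio B-score plate-corrected deviation score at least 3 library SD below zero, with starting fluorescence score within 5 deviations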;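 also: channel opened by trigger with iodide after compound preincubation; score built on the fluorescence ratio of max minus min over baseline; more negative score means more quench and so TMEM16A activation or potentiation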
TMEM16A inh: mouse TMEM16A channel inhibition, primary screen. HEK293 TMEM16A/YFP iodide influx fluorescence, ionomycin. normalized B-score (activity score, 25-100; higher = stronger inhibition) at 10 µM. hit rate 1.2% among 310,000. AID 588511;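 active = ratio plate-corrected score three or more library SD toward inhibition, starting fluorescence score within five deviations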;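 also: score derived from kinetic fluorescence span divided by baseline fluorescence per well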
CHT inh: human CHT choline transport inhibition. hit rate 0.86% among 310,000. CHT-expressing cells, membrane potential dye, choline response; hits give low values. B-score at 10 µM. AID 488975;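 active = B-score over 3 SD under the library average, and starting fluorescence ratio not unusually high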;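 also: choline stimulus applied at its EC90 after an EC20 pre-addition; B-score computed on integrated fluorescence ratio after choline addition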
CHT allo act: allosteric activators of human choline transporter CHT; Q9GZV3; CHT-expressing cells, membrane potential dye, choline EC20; hits give high values; LV-AA mutant CHT in HEK293 cells; B-score at 10 µM; hit rate 0.49% among 310,000; AID 488977;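 active = initial fluorescence not abnormally high and integrated response B-score, plate-corrected, over 3 SD above library mean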
CHT act confirm: human CHT activation, confirmatory screen | shares compounds with CHT allo act | CHT-expressing cells, membrane potential dye fluorescence (FDSS); % of choline EC20–EC90 response window; HEK293 expressing CHT LV-AA mutant; choline added at its EC20 | activation, % at 10 µM | hit rate 91% among 2,500 | AID 504833;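 active = primary screen active, with duplicate mean activation above negative control mean plus 3 SD, cut at about 11% in these data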
HEK293 MP dye: CHT activator counter-screen hit in parental HEK293 cells; ratio readout change at 10 µM, hits read low; membrane potential dye fluorescence (FDSS); measured after EC20 choline addition; hit rate 62% among 2,500; shares compounds with CHT allo act; AID 623908;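 active = duplicate-averaged ratio beyond 3 SD from buffer wells, up or down, though filed actives are nearly all decreases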
Numbers without * were called inactive; i = inactive; . = no result given. Only some compounds are listed: those with a hit (about 2.3% of all), similar ones and a draw of the others.

SMILES	ANO1 activ	TMEM16A inh	CHT inh	CHT allo act	CHT act confirm	HEK293 MP dye
Cc1noc(C)c1COc1ccc(C(=O)NCC(c2c(F)cccc2Cl)N(C)C)cc1 (stereo not given)	i	.	.	.	.	.
O=C1CN(C(=S)NC(=O)c2ccccc2[N+](=O)[O-])CCN1	i	i	i	i	.	.
Cc1cc(N2CCN(C3CCCCC3)CC2)n2nc(C)nc2n1	i	i	i	8.94*	56.0*	-56.3*
COc1ccc(C(=O)CSC2=C(C#N)C3(CCCCC3)C(C#N)=C(N)N2)cc1	i	i	i	i	.	.
CCN(CC)S(=O)(=O)c1cnccc1N1CCN(c2cccc(Cl)c2)CC1	i	i	i	9.33*	12.8*	i
O=S(=O)(Cc1ncc(C(F)(F)F)cc1Cl)c1ccccc1	i	i	i	i	.	.
CC(=O)Nc1ccc(S(=O)(=O)NCCN2CCNC2=O)cc1Cl	i	i	i	i	.	.
COc1ccccc1C(c1nnnn1Cc1ccco1)N1CCN(c2cccc(C)c2C)CC1 (stereo not given)	i	i	i	i	.	.
CCCCCCCN1C(N(C)C)=NC[C@@H]1Cc1ccccc1	i	i	i	6.83*	25.3*	i
COC(=O)c1ccc2c(c1)C(C)(C)C(/C=C/c1ccc(OC)c(OC)c1OC)=[N+]2C	i	i	i	6.48*	59.4*	-64.9*
O=C1CC2(CCN(C(=O)c3ccccc3Cl)CC2)Oc2ccccc21	i	i	i	i	-8.9	i
COc1ccccc1NS(=O)(=O)c1cccc(C(=O)NCC(c2ccco2)N2CCCC2)c1 (stereo not given)	i	.	.	.	.	.
Cc1cc(N2CCN(Cc3nc(-c4ccc(F)cc4)oc3C)CC2)cc(C)n1	i	i	i	6.85*	42.7*	-46.7*
C[C@H](CO)N1C[C@H](C)[C@@H](CN(C)S(=O)(=O)c2cccs2)Oc2ccc(NS(=O)(=O)c3ccccc3)cc2CC1=O	i	.	.	.	.	.
Cc1ccc(S(=O)(=O)NC2=NCN(CC(=O)O)CN2)cc1	i	i	i	i	.	.
O=C(NCCc1ccc(F)cc1)c1cc([N+](=O)[O-])ccc1N1CCOCC1	i	i	i	i	2.3	i
Cn1c(Cc2ccccc2)[n+](C)c2ccccc21	i	i	i	i	48.9*	-41*
Cc1cc(S(=O)(=O)N2CCCc3ccccc32)ccc1-n1cnnn1	i	i	i	i	.	.
COc1c(/C=C2\SC(=Nc3ccccc3Cl)NC2=O)cccc1[N+](=O)[O-]	i	i	i	i	.	.
Cc1cc(N2CCOCC2)nc2ccccc12	i	i	i	6.46*	45.4*	-50.9*
CCCCN(CCCC)CCNC(=O)CSCc1ccc(C)cc1	i	i	i	i	35.3*	i
Cc1c(CCOC(=O)c2cc([N+](=O)[O-])cc([N+](=O)[O-])c2)sc[n+]1CCCCS(=O)(=O)[O-]	i	i	i	i	12.3*	-20.7*
COCCOC(=O)c1[nH]c2c(c1C)C(=O)CC(c1ccccc1)C2 (stereo not given)	i	i	i	i	9.0	i
OCc1ccccc1OCCCOc1cccc2cccnc12	i	i	i	i	.	.
Cc1ccc(SCc2cc(=O)[nH]c(N3CCN(C)CC3)n2)cc1	i	i	i	i	.	.
SMILES	ANO1 activ	TMEM16A inh	CHT inh	CHT allo act	CHT act confirm	HEK293 MP dye
Cc1ccc(C(=O)c2cc([N+](=O)[O-])ccc2N2CCN(C)CC2)cc1	i	i	i	12.3*	38.1*	i
CCn1c(SCC(=O)NCCc2ccccc2)nnc1-c1cccs1	i	i	i	i	.	.
COc1ccc(Nc2nccc3c2ncn3C)cc1	i	i	i	i	60.8*	-56.5*
CCc1c(C)c(C#N)c2nc3ccccc3n2c1NCc1ccco1	i	i	i	i	11.4*	i
COc1ccc(NC(=O)CCNS(=O)(=O)c2cccc3nonc23)c(OC)c1	i	i	i	i	.	.
CCOC(=O)C1CCN(C(=O)COC(=O)CN(C)S(=O)(=O)c2ccc(NC(C)=O)cc2)CC1	i	i	i	i	.	.
Cc1ccc(O)c(Nc2nc(-c3ccccc3)nc3ccccc23)c1	i	i	i	i	.	.
CCOC(=O)C1C(C)N=C2SCC(=O)N2C1c1cccc(Br)c1 (stereo not given)	i	i	i	i	6.4	i
